Test results published in PubChem BioAssay (EPA / NIEHS).
Calls of active or inactive are those of the source. The calls were made as follows: active = hit-call score of the fitted dose curve at least 0.9, where 1 is the maximum; inactive = score below 0.9.

Assay: CEETOX_H295R_CORTIC: CeeTox H295R High-throughput Steroidogenesis Assay for Corticosterone (CORTIC) (AID 2283437)
Settings: actives raise or lower the signal
Summary of the method: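 Medium corticosterone was quantified by tandem mass spectrometry following 48 hours of chemical exposure (0.1% DMSO) in human H295R cells previously stimulated 48 hours with 10 uM forskolin. Viability checked by MTT; chemicals diluted and retested when viability fell below 70%.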

| SMILES | outcome |
| --- | --- |
| CCCSP(=O)(OCC)SCCC | inactive |
| CNC(=O)ON=C(C)SC | inactive |
| CNc1cnn(-c2cccc(C(F)(F)F)c2)c(=O)c1Cl | inactive |
| CCNc1nc(Cl)nc(NC(C)(C)C#N)n1 | inactive |
| CCCCN(CC)c1c([N+](=O)[O-])cc(C(F)(F)F)cc1[N+](=O)[O-] | inactive |
| CCOP(=S)(OCC)Oc1ccc([N+](=O)[O-])cc1 | inactive |
| CCOP(=O)(NC(C)C)Oc1ccc(SC)c(C)c1 (stereo not given) | inactive |
| COc1ccc(C(=CC(=O)N2CCOCC2)c2ccc(Cl)cc2)cc1OC | inactive |
| CCOC(=O)COc1cc(-c2nn(C)c(OC(F)F)c2Cl)c(F)cc1Cl | inactive |
| COP(=O)(NC(C)=O)SC (stereo not given) | inactive |

Assay: CEETOX_H295R_CORTISOL: CeeTox H295R High-throughput Steroidogenesis Assay for Cortisol (AID 2283438);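 also: cortisol secreted into medium quantified by LC-MS/MS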
Settings: actives raise or lower the signal
Summary of the method: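 Cortisol measured by HPLC-MS/MS after MTBE extraction of medium from H295R cells exposed 48 h to chemical (0.1% DMSO), following 48 h prestimulation with 10 uM forskolin. Viability assessed by MTT in the same wells.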

| SMILES | outcome | AC50 |
| --- | --- | --- |
| CCCSP(=O)(OCC)SCCC | inactive |  |
| CNC(=O)ON=C(C)SC | inactive |  |
| CNc1cnn(-c2cccc(C(F)(F)F)c2)c(=O)c1Cl | inactive |  |
| CCNc1nc(Cl)nc(NC(C)(C)C#N)n1 | inactive |  |
| CCCCN(CC)c1c([N+](=O)[O-])cc(C(F)(F)F)cc1[N+](=O)[O-] | inactive |  |
| CCOP(=S)(OCC)Oc1ccc([N+](=O)[O-])cc1 |  | 1.93 µM (active) |
| CCOP(=O)(NC(C)C)Oc1ccc(SC)c(C)c1 (stereo not given) | inactive |  |
| COc1ccc(C(=CC(=O)N2CCOCC2)c2ccc(Cl)cc2)cc1OC |  | 35.2 µM (active) |
| CCOC(=O)COc1cc(-c2nn(C)c(OC(F)F)c2Cl)c(F)cc1Cl | inactive |  |
| COP(=O)(NC(C)=O)SC (stereo not given) | inactive |  |
